S1P1 agonist: S1P1 (human) receptor agonism; S1P1 agonist cell-based reporter assay; activation, % at 4.5 µM; 16,000 compounds, 1.5% hits; in the data active = activation above about 80%
Target sequence (P21453 whole entry, looked up): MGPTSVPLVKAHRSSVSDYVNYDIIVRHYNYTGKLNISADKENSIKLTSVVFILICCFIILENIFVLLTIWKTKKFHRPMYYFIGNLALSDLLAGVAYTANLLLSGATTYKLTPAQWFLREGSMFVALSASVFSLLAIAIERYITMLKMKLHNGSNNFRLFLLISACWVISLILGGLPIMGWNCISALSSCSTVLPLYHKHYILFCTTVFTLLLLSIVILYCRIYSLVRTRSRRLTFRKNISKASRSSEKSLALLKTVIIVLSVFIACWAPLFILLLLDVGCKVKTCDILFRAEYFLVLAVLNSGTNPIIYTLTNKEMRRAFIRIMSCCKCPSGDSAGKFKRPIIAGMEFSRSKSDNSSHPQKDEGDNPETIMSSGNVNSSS
rat GALR2 agon: agonists of rat galanin receptor 2 (GALR2) | 16,000 compounds, 0.5% hits | cell-based GALR2 agonist screen | activation, % at 10 µM; in the data active = activation above about 15%
* = called active by the depositor. Most compounds without a hit are left out; they make up all but 2% or so of the library.

SMILES	S1P1 agonist	rat GALR2 agon
Cn1cc(Cl)c(/C=C(\C#N)C(=O)c2ccco2)n1	-3	-1
O=C(CC(C(=O)c1ccccc1)c1cccs1)c1ccc(Cl)cc1 (centres undefined)	43	-9
CCOC(=O)/C(C#N)=C/c1cn(-c2ccccc2)nc1-c1ccccc1	-6	69*
N#CC(C#N)=NNc1ccc(F)cc1F	105*	-8
CSc1nc(N)nc(-c2cccs2)c1C#N	-12	-4
Cc1cccc(-c2noc(C(=O)NNC(=O)C(Cl)(Cl)Cl)n2)c1	6	-7
COC(=O)c1cccc(NC(=O)NC(=O)c2cccs2)c1	2	16*
COC(=O)c1cccc(NC(=O)c2ccccc2)c1	-9	-6
Cc1ccc(C)c(CSc2nc(C3CCCCC3)c(C#N)c(=O)[nH]2)c1	97*	-6
COc1ccc(/C=C2/N=C(c3ccccc3)NC2=O)cc1	-33	15*
COc1cc(Cl)ccc1N/N=C(\C#N)C(N)=O	-3	-2
COc1ccccc1CC(=O)O/N=C/c1ccc2c(c1)OCO2	-1	-7
Cc1cc(C(=O)/C(C#N)=N/Nc2cccc(Cl)c2)n(C(C)(C)C)n1	88*	-5
Cc1cc(C(=O)NCc2ccc3c(c2)OCCCO3)nn1C	6	-6
COc1ccc(-c2nc(-c3ccc(OS(=O)(=O)N(C)C)cc3)no2)cc1OC	107*	-12
O=C1c2cccc3c2N(CCC3)C(=O)C1(Cl)Cl	-21	-5
Cc1cc2nc(-c3ccccn3)cc(C(F)(F)F)n2n1	-12	-6
O=C(NNC(=O)C1CCCS1)c1ccc(Cl)cc1 (centres undefined)	-12	-6
c1ccc(-c2nc(-c3noc(-c4ccccc4)n3)no2)cc1	8	-2
Cc1ccc(S(=O)(=O)NC(=O)NCCc2cccs2)cc1	-9	-7
Fc1ccc(NC(=S)NCc2cccs2)cc1Cl	12	-4
Cc1nn(S(=O)(=O)c2ccc(Cl)s2)c(C)c1[N+](=O)[O-]	15	-6
O=C(CSc1n[nH]c(=O)n1-c1ccccc1)N1CCC(C(F)(F)F)CC1	-9	-5
Cc1cc(NC(=O)CCCCCN2CCOCC2)no1	-2	-7
Cc1ccc(-c2nc(NC(=O)c3c(C)noc3C)sc2C)cc1Cl	-21	-10
SMILES	S1P1 agonist	rat GALR2 agon
O=C(O)Cc1noc2ccccc12	-5	-8
CS/C(Nc1ccccc1)=C(/C#N)C(=O)c1cc(-c2ccccc2)c(C(F)(F)F)s1	10	-2
COc1ccc(/C=C/c2nc(-c3ccc(OS(=O)(=O)N(C)C)cc3)no2)c(Cl)c1OC	16	-7
CC(C)(C)C(C)(C#N)Nc1ccc(Cl)cc1 (centres undefined)	-6	45*
CC(C)S(=O)(=O)/C(C#N)=C/Nc1ccc(Cl)cc1	1	1
COc1ncc(C#N)c(N)n1	2	-5
COc1ccc(-c2cc(C(F)(F)F)n3nc(-c4ccco4)cc3n2)cc1OC	52	27*
CC(C)(C)c1cc(C(=O)/C(C#N)=N/Nc2cccc(Cl)c2)no1	108*	-3
O/N=C/c1ccc(-c2cc(C(F)(F)F)cc(C(F)(F)F)c2)o1	92*	-7
C/C=C(\C)C(=O)Nc1nncs1	-12	-6
CCOC(=O)/C(C#N)=C/NN(C)c1cccc(F)c1C#N	22	-1
COc1ccc(CCNC(=O)C2CCCO2)cc1OC (centres undefined)	-5	6
Cc1ccc([N+](=O)[O-])c(NS(=O)(=O)c2cc(Cl)c(Cl)cc2Cl)c1	87*	-7
COc1ccc(C(=O)Nc2nc(-c3ccc(C)c(Cl)c3)c(C)s2)cc1	10	17*
CCOC(=O)c1nnc2c3c(-c4ccccc4)c(-c4ccccc4)nnc3nn2c1C	101*	-7
O=C(NCc1ccccn1)c1cccc(C(F)(F)F)n1	-8	-1
N/C(=N\NC(=O)c1cccnc1)c1ccncc1	0	-7
O=C(c1ccc(S(=O)(=O)N2CCOCC2)o1)N1CCOCC1	-5	-7
N#Cc1ccc(N2CCN(S(=O)(=O)c3ccccc3)CC2)nc1	-4	-6
Cc1cc(C)c(CSCCNC(=O)Nc2ccc(Cl)cc2)c(C)c1	-1	-10
O=C(Nc1ccccc1)Nc1ccc(-n2ccc(C(F)(F)F)n2)cc1	69	-9
O=S(=O)(Oc1ccc(Cl)cc1)c1csc(C(F)(F)F)c1-c1ccccc1	-9	-10
O=C1Nc2ccc(OC(F)(F)F)cc2C1=O	8	26*
Clc1ccc(-n2nnc(/C=C/C=C/N3CCOCC3)n2)cc1	5	30*
O=C(c1ccc(Cl)cc1Cl)N1CCN(Cc2ccccc2)CC1	1	-2
SMILES	S1P1 agonist	rat GALR2 agon
OC(COc1ccc(N=Cc2ccc(Cl)cc2)cc1)CN1CCCCC1 (centres undefined)	-8	-7
O=C(CSc1nnc(-c2cnccn2)s1)c1cccc(C(F)(F)F)c1	3	1
N#C/C(=C\Nc1cc(C(F)(F)F)cc(C(F)(F)F)c1)S(=O)(=O)Cc1ccc(Cl)cc1	100*	-9
Cc1cc(N=Nc2ccc(Cl)cc2)cc(CN2CCOCC2)c1O	95*	-2
O=C(OC1OCCOC1OC(=O)c1ccc([N+](=O)[O-])cc1)c1ccc([N+](=O)[O-])cc1 (centres undefined)	-1	-6
O=[N+]([O-])c1c(NCc2ccco2)ncnc1NCc1ccco1	-1	-5
Cc1nc(-c2cc(C#N)c(NCc3ccccc3)nc2C)cs1	85*	-1
CSc1nc(-c2cccs2)cc(C(F)(F)F)c1C#N	-13	31*
CC(C)OC(=O)Cc1csc(-c2ccc(Cl)cc2)n1	-14	-7
Cc1c(COS(=O)(=O)c2ccc(Cl)cc2Cl)sc2ccccc12	1	-7
Cc1ccc(C)n1-c1cc([N+](=O)[O-])ccc1N1CCN(S(=O)(=O)c2cn(C)cn2)CC1	8	-5
CC(=O)/C(N=Nc1ccccc1C)=C(\C)O	-10	-3
CC(C)n1cc(-c2noc(-c3cccs3)n2)c(=O)n(Cc2ccccc2)c1=O	92*	-6
O=C(On1nnc2ccccc2c1=O)c1cccc(N2C(=O)C=CC2=O)c1	1	-6
O=[N+]([O-])c1ccc(N2CCN(c3ccc([N+](=O)[O-])cc3CO)CC2)c(CO)c1	82*	-6
COc1ccc(-c2cc(C(F)(F)F)n3nc(C4CC4)cc3n2)cc1	85*	-6
Cc1ccc(NC(=O)Nc2ccc(OCc3ccccc3)cc2)cc1NS(C)(=O)=O	88*	-6
Cc1cc(C(=O)NNc2cc(C(F)(F)F)ccc2Cl)n(C(C)(C)C)n1	-15	-8
CC(=O)N1CCSC1C(=O)NN (centres undefined)	10	-8
CN(C)/C=C(\C#N)C(=O)Nc1ccc(F)c(Cl)c1	30	-5
Cc1cc(-c2nc(-c3ccnn3C(=O)Nc3ccc(Cl)cc3Cl)cs2)no1	1	-9
CN(C)c1ccc(NC(=O)Nc2ccc(OCc3ccccc3)cc2)cc1	7	-7
Cc1ccc2oc(=O)cc(CN3CCOCC3)c2c1	7	-8
CC(=O)Nc1ccc(NC(=O)c2ccco2)cn1	-6	-8
CN(CCC#N)c1ccc(C=NCCCN=Cc2ccc(N(C)CCC#N)cc2)cc1	101*	-1
CS(=O)(=O)Cc1cc(F)cc2c1OCOC2	2	-7
N/C(=N\OC(=O)c1ccc(OCC(F)(F)F)nc1)c1cccc(Cl)c1	95*	-6
Clc1ccc(-c2nc(CN3CCOCC3)cs2)cc1	102*	-11
Cc1nc(C(F)(F)F)ccc1C(=O)N1CCSCC1	-15	-6
O=C(OCCOc1ccc([N+](=O)[O-])cc1)c1ccc(Br)o1	-5	-9

Screening data (PubChem)
